From PubChem BioAssay AID652039 (The Scripps Research Institute Molecular Screening Center, 2013)
The campaign covered roughly 370,000 compounds. About 3,300 (0.89%) were called active. The list comes from a sample in which actives are over-represented; it also holds similar structures and randomly drawn compounds. A number with no mark means an inactive call.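 The calls were made as follows: active = activation above the mean of all tested compounds plus 3 SD, computed per campaign excluding outliers beyond control limits (cut at about 13% in these data); inactive = the rest.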

target: Kallikrein-7 (Homo sapiens) (UniProt P49862); assay: activation of human kallikrein-7 proenzyme – biochemical, fluorescence intensity, primary screen (AID 652039); settings: purified proKLK7, EDANS-DABCYL substrate fluorescence; at 7 µM; active compounds read high; 100% is mature enzyme control, 0% vehicle
Sequence (P49862 whole entry, looked up): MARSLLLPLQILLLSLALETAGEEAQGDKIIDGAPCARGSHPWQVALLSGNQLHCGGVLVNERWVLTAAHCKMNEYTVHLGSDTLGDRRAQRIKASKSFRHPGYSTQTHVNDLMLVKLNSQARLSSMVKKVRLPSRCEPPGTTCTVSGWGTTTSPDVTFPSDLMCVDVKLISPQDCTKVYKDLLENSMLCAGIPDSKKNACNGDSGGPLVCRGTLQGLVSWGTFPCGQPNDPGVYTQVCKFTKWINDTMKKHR

Question: How did the activation turn out when `C[C@@H]1COc2cccc(N3CCCC3)c2S(=O)(=O)N1C` was run?
Answer: 0.38%

Question: `O=C1OCCN1C(=O)[C@H]1[C@H](c2ccc(Cl)cc2)C(c2cccc(Cl)c2)=NN1c1ccc(Br)cc1` was tested. Which activation did it give?
Answer: -322%

Question: How did the activation turn out when `O=C(c1ccccc1)c1ccc(-c2ccccc2C(=O)NC2CCCCN(Cc3ccc(Cl)cc3)C2=O)cc1` (stereo not given) was run?
Answer: -0.04%

Question: How did the activation turn out when `CCOC(=O)[C@]12CCCCC/C=C\1N(Cc1ccc(OC)cc1)C(=O)[C@H]2CC(=O)NCCCN1CCCC1=O` was run?
Answer: -0.22%

Question: How did the activation turn out when `COc1ccc(CSc2nnc(SCC(=O)Nc3ccccc3C(F)(F)F)s2)cc1` was run?
Answer: 0.45%

Question: For `CCC(C)[C@@H](C(=O)OC)N(CCc1cn(Cc2ccccc2)nn1)S(=O)(=O)c1ccccc1Br` (stereo not given in full), which activation is on record?
Answer: 0.31%

Question: Which activation does the source give for `COC(=O)[C@]12C[C@H](CC(=O)NCc3ccccc3)C(=O)N(Cc3ccccc3)C1=C[C@H](COCc1ccccc1)O[C@@H]2C` here?
Answer: -0.24%

Question: `O=S1(=O)c2ccc(N3CCN(Cc4ccccc4F)CC3)cc2Oc2ccccc2CN1Cc1cn(Cc2ccc(Cl)cc2)nn1` was tested. Which activation did it give?
Answer: -0.98%

Question: How did the activation turn out when `CCCCc1nc(NCc2ccccc2)c(C#N)c2c1CCCC2` was run?
Answer: -0.04%

Question: For `CC(=O)N1CCN(Cc2cc(=O)oc3cc(C)ccc23)CC1`, which activation is on record?
Answer: 0.22%

Question: With `CCn1c(=N)c(S(=O)(=O)c2ccc(F)cc2)cc2c(=O)n3ccccc3nc21` as the compound, how does the activation read?
Answer: 3.21%

Question: For `COc1cc2c(cc1O)C(SC)=NC(C)(C)C2`, which activation is on record?
Answer: -0.65%

Question: Which activation does the source give for `C=CCN1C(=O)[C@@H](CC(=O)N2CCN(C(=O)c3ccco3)CC2)[C@]2(C(=O)OC)CCCCC=C12` here?
Answer: 0.64%

Question: Which activation does the source give for `O=C(CSc1nc2ccccc2nc1N1CCCCC1)N1CCN(S(=O)(=O)c2cccc([N+](=O)[O-])c2)CC1` here?
Answer: 0.08%

Question: For `COc1cc(/C=C/C(=O)OCC(=O)N2CCOCC2)ccc1OCC#N`, which activation is on record?
Answer: 3.33%

Question: How did the activation turn out when `CCOC(=O)c1cc2c(=O)n3ccccc3nc2n(CC(C)C)c1=NC(=O)c1c(-c2c(F)cccc2Cl)noc1C` was run?
Answer: 0.37%

Question: `O=S(=O)(c1ccccc1)N1CCC(c2nc3ccccc3o2)CC1` was tested. Which activation did it give?
Answer: -0.13%

Question: How did the activation turn out when `CN(CCc1ccccn1)S(=O)(=O)c1ccc2c3c(cccc13)C(=O)N2` was run?
Answer: 41.6% (active)

Question: With `CCOc1cc(C2C(C(=O)OC)=CN(C3CCCC3)C=C2C(=O)OC)cc(Br)c1O` as the compound, how does the activation read?
Answer: -0.82%

Question: For `CCOC(=O)COc1cc(OCC(=O)OCC)c2c(=O)cc(-c3ccccc3)oc2c1`, which activation is on record?
Answer: 13.1% (active)

Question: Which activation does the source give for `COc1cc2[nH]c(=O)n(CCC(=O)NC3CCN(Cc4ccccc4)CC3)c(=O)c2cc1OC` here?
Answer: -1.29%

Question: With `Cc1ccc(S(=O)(=O)N2CCN(C(=O)c3ccccc3-c3nc4ccccc4s3)CC2)c(C)c1` as the compound, how does the activation read?
Answer: -0.15%

Question: Which activation does the source give for `COc1ccc(CNC(=O)COC(=O)C(CCSC)N2C(=O)c3ccccc3C2=O)cc1` (stereo not given) here?
Answer: 0.41%

Question: How did the activation turn out when `COC(=O)[C@]12C[C@H](CC(=O)NCc3cccs3)C(=O)N(CCc3ccc(OC)c(OC)c3)C1=C[C@H](C(C)C)O[C@@H]2C1CC1` was run?
Answer: 0.65%

Question: `C=CCN1C(=O)[C@@H](CC(=O)NCCCCc2ccccc2)[C@]2(C(=O)OCC)CCCCC/C=C/12` was tested. Which activation did it give?
Answer: 0.05%

Question: With `C=C(C)C#CC(Cc1ccccc1)NCC1CC1` (stereo not given) as the compound, how does the activation read?
Answer: 0.49%

Question: With `COc1ccc(CN2C(=O)N3Cc4cc(OC)ccc4C3CS2(=O)=O)cc1` (stereo not given) as the compound, how does the activation read?
Answer: 0.22%

Question: Which activation does the source give for `CCOC(=O)[C@]12CCCC3=C1N(CCC3)C(=O)[C@@H](CC(=O)NCC13CC4CC(CC(C4)C1)C3)C2` here?
Answer: 0.33%

Question: Which activation does the source give for `O=C(NN1CCOCC1)c1cccc(F)c1` here?
Answer: 0.32%

Question: `COC(=O)C1=NN(c2ccccc2)C2C(=O)N(c3ccccc3OC)C(=O)C12` (stereo not given) was tested. Which activation did it give?
Answer: 20.8% (active)

Question: For `COc1ccc(-c2cc(C(F)(F)F)nc(S(C)(=O)=O)n2)cc1OC`, which activation is on record?
Answer: 15.4% (active)

Question: With `CCOC(=O)c1cccc(NC(=O)CN(C)S(=O)(=O)c2ccc(-c3cocn3)s2)c1` as the compound, how does the activation read?
Answer: -0.02%

Question: `Cc1ccccc1Cn1nc(C)c(NC(=O)C(F)(F)F)c1C` was tested. Which activation did it give?
Answer: -0.19%

Question: Which activation does the source give for `CCOC(=O)C1(Cc2ccccc2)CCN(Cc2cn(C(C)=O)c3ccccc23)CC1` here?
Answer: 0.56%

Question: With `COc1cccc(OCc2cc(/C=N/NC(=O)c3nc(Cl)c(Cl)c(N)c3Cl)ccc2OC)c1` as the compound, how does the activation read?
Answer: 48.2% (active)

Question: Which activation does the source give for `COc1ccc(Cn2cc(COC(=O)N(C)Cc3ccccc3)nn2)cc1` here?
Answer: 0.16%

Question: For `O=C(NC1CCC1)c1ccc(C#CC2CC2)cn1`, which activation is on record?
Answer: 0.73%

Question: Which activation does the source give for `COc1ccc(-c2cc(C(=O)n3cnc4ccccc43)c3ccccc3n2)cc1` here?
Answer: 20.8% (active)

Question: Which activation does the source give for `O=C(O)c1cccnc1Sc1ncnc2sc3c(c12)CCC3` here?
Answer: 12.7% (active)

Question: With `CCc1nc(Nc2ccc(NC(C)=O)cc2)c2oc3ccccc3c2n1` as the compound, how does the activation read?
Answer: 172% (active)

Question: Which activation does the source give for `CC(=O)Nc1ccc(S(=O)(=O)NCC(=O)OCc2cc(=O)oc3ccc4ccccc4c23)cc1` here?
Answer: 273% (active)

Question: Which activation does the source give for `O=C(CN1CCCc2ccccc21)NCc1ccc(F)cc1` here?
Answer: -0.07%

Question: For `O=C(NCc1cccnc1)c1ccc2nc([C@@H]3O[C@H](CO)[C@H](O)[C@H](O)[C@H]3O)[nH]c2c1`, which activation is on record?
Answer: -0.29%

Question: Which activation does the source give for `COC(=O)c1cccc(Cn2ccc3ccc(-c4ccc5ccn(C(=O)c6ccccc6C)c5c4)cc32)c1` here?
Answer: -10.5%

Question: For `COc1ccc(N2CCN(CCNS(=O)(=O)c3ccc([N+](=O)[O-])cc3)CC2)cc1`, which activation is on record?
Answer: -0.14%

Question: How did the activation turn out when `C=CCOc1cccc(C2NC(=O)c3ccccc3O2)c1` (stereo not given) was run?
Answer: -1.97%

Question: `CCCNC(=O)Nc1ccc2c(c1)C(=O)N(C)[C@H]1CC[C@H](CC(=O)NCC3CCCCC3)O[C@@H]1CO2` was tested. Which activation did it give?
Answer: 0.14%

Question: With `Nc1nonc1-n1nnc(C(=O)N/N=C/c2cc(Br)ccc2O)c1CSC1=NCCS1` as the compound, how does the activation read?
Answer: -0.67%

Question: Which activation does the source give for `O=S1(=O)c2c(cccc2N2CC[C@H](O)C2)O[C@@H]2CCN1C2` here?
Answer: -0.53%

Question: For `O=C(c1c[nH]c2ccccc12)N1CCC(Oc2cccnc2)CC1`, which activation is on record?
Answer: 0.8%

Question: Which activation does the source give for `COCC(=O)N[C@@H]1C[C@@H]2O[C@@H](CO)CC[C@@H]2O[C@@H]1CCc1ccc(-c2ccccc2)cc1` here?
Answer: -0.04%

Question: For `Cc1nc(Nc2ccc(S(=O)(=O)N3CCCC3)cc2)c2nnn(Cc3ccccc3)c2n1`, which activation is on record?
Answer: -0.11%

Question: For `CC1(C)Oc2ccc3ccc(=O)oc3c2/C(=N/O)C1=O`, which activation is on record?
Answer: 206% (active)

Question: For `COc1cccc(N(C)C(=O)[C@@H](C)[C@@H](O)c2ccc3ccccc3c2)c1`, which activation is on record?
Answer: -0.02%

Question: How did the activation turn out when `CCOC(CNC(=O)C(=O)NCC(c1ccco1)N1CCN(c2ccc(OC)cc2)CC1)OCC` (stereo not given) was run?
Answer: -0.14%

Question: Which activation does the source give for `CN1CCCc2cc(C#N)c(=O)[nH]c21` here?
Answer: 60% (active)

Question: With `Cc1ccc(OCc2nnc(SC/C=C/c3ccccc3)n2Cc2ccco2)cc1` as the compound, how does the activation read?
Answer: 0.81%

Question: Which activation does the source give for `CN(C)[C@H]1CCN(c2cccc3c2S(=O)(=O)N2CC[C@H](C2)O3)C1` here?
Answer: 0.28%

Question: With `COCCN(CCOC)c1nc(N)c2c(N)nc3c(c2c1C#N)CC(=O)N3Cc1ccc(Cl)cc1` as the compound, how does the activation read?
Answer: 50.3% (active)

Question: Which activation does the source give for `O=C(COc1ccc2c3c(c(=O)oc2c1)CCCC3)NCC(O)c1ccccc1` (stereo not given) here?
Answer: -0.24%
